Assay results reported in PubChem BioAssay (NCI).
The panel holds about 79,000 compounds, 15% with a hit somewhere; the sample as a whole holds those more often. Unmarked numbers belong to inactive results. Activity calls are given as the source filed them. Rule as the data show it: active = growth inhibition above about 70%; inactive = the rest.

Columns and labels:
[1] = NCI Yeast Anticancer Drug Screen. Data for the rad50 strain (AID 155);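 also: 0% = growth of vehicle-only cultures of the same strain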; conditions: S. cerevisiae rad50 strain growth inhibition, active compounds read high
Procedure, shortened: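 DNA repair mutant yeast, compound exposure, growth read-out; inhibition is taken relative to vehicle.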

[2] = NCI Yeast Anticancer Drug Screen. Data for the mec2-1 strain (AID 157); conditions: S. cerevisiae mec2-1 strain, active compounds read high
Procedure, shortened: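 mec2-1 yeast strain, carrying an alteration in DNA damage repair or cell cycle control, was exposed to compounds; growth inhibition was measured relative to vehicle-treated controls.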

[3] = NCI Yeast Anticancer Drug Screen. Data for the sgs1 mgt1 strain (AID 161);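 also: 0% = growth of cultures given vehicle only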; conditions: S. cerevisiae sgs1 mgt1 strain, active compounds read high
Procedure, shortened: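 Yeast cells carrying a defined DNA-repair defect were exposed to test compounds. Growth inhibition was measured relative to vehicle-treated controls.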

[4] = NCI Yeast Anticancer Drug Screen. Data for the cln2 rad14 strain (AID 165);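 also: 0% = growth equal to vehicle treated cultures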; conditions: S. cerevisiae cln2 rad14 strain, active compounds read high
Procedure, shortened: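 Yeast carrying cln2 and rad14 alterations (cell cycle control and DNA damage repair) were exposed to compounds. Growth inhibition was measured against vehicle-treated controls.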

[5] = NCI Yeast Anticancer Drug Screen. Data for the bub3 strain (AID 167); conditions: S. cerevisiae bub3 mutant strain, active compounds read high
Procedure, shortened: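 In this screen, a yeast mutant lacking normal mitotic checkpoint function is challenged with compound. Relative growth versus vehicle gives the inhibition value.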

[6] = NCI Yeast Anticancer Drug Screen. Data for the mlh1 rad18 strain (AID 175); conditions: S. cerevisiae mlh1 rad18 strain growth inhibition, active compounds read high
Procedure, shortened: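 Growth inhibition of the yeast strain was measured after compound exposure and expressed relative to vehicle-treated controls. The strain carries defined defects in DNA damage repair.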

[7] = at 5.0 µM (retest, dose inferred, filed as 0.5)
[8] = at 50.0 µM (retest, dose inferred, filed as 5.0)

| SMILES | growth inhibition [1, 7] | growth inhibition [1, 8] | growth inhibition ([1]; at 50.0 µM) | growth inhibition [2, 7] | growth inhibition [2, 8] | growth inhibition ([2]; at 50.0 µM) | growth inhibition [3, 7] | growth inhibition [3, 8] | growth inhibition ([3]; at 50.0 µM) | growth inhibition [4, 7] | growth inhibition [4, 8] | growth inhibition ([4]; at 50.0 µM) | growth inhibition [5, 7] | growth inhibition [5, 8] | growth inhibition ([5]; at 50.0 µM) | growth inhibition [6, 7] | growth inhibition [6, 8] | growth inhibition ([6]; at 50.0 µM) |
| --- | --- | --- | --- | --- | --- | --- | --- | --- | --- | --- | --- | --- | --- | --- | --- | --- | --- | --- |
| CCCCCN(CCCCC)CC(=O)OCC1(C)CCCC2(C)C3CCC(C(C)C)=CC3=CCC12 (stereo not given) | 1% | 22% | -3.45% | 2% | 54% | -9.75% | -3% | 80% (active) | 74.2% (active) | -1% | 39% | -59% | 1% | 73% (active) | -8.05% | 2% | 67% | 28.4% |
| CCOc1ccnc2c(C)c3c([nH]c4ccccc43)c(C)c12 | 50% | 99% (active) | 99.2% (active) | 23% | 99% (active) | 99.5% (active) | 29% | 52% | 99.2% (active) | 14% | 97% (active) | 99% (active) | 11% | 99% (active) | 99.3% (active) | 16% | 99% (active) | 99.3% (active) |
| O=C(/C=C/c1ccc(Cl)c(Cl)c1)CCN1CCN(CCC(=O)/C=C/c2ccc(Cl)c(Cl)c2)CC1 | 36% | 98% (active) | 82.7% (active) | 38% | 99% (active) | 85.5% (active) | 11% | 99% (active) | 88.1% (active) | 16% | 99% (active) | 86.3% (active) | 14% | 98% (active) | 82% (active) | 44% | 98% (active) | 86.5% (active) |
| CC(C)C1=CC(=O)C2=C(CCC3C(C)(C(=O)O)CCC[C@]23C)C1=O (stereo not given in full) | 7% | 99% (active) | 92.2% (active) | 28% | 99% (active) | 93% (active) | 20% | 99% (active) | 93.2% (active) | 15% | 99% (active) | 90.7% (active) | 54% | 98% (active) | 92.3% (active) | 21% | 99% (active) | 91.7% (active) |
| CC1(c2ccc(Cl)cc2)OC(=O)C(=Cc2ccc([N+](=O)[O-])s2)C(=O)O1 (stereo not given) | 26% | 99% (active) | 51.5% | 15% | 99% (active) | 40.4% | 49% | 99% (active) | 88.9% (active) | 44% | 99% (active) | 52.4% | 45% | 99% (active) | 84.7% (active) | 18% | 82% (active) | 92.9% (active) |
| CC12CCc3ccccc3C1=Nc1ccccc12 (stereo not given) | -3% | 78% (active) | 78.7% (active) | 2% | 89% (active) | 73.2% (active) | 8% | 82% (active) | 58.2% | -12% | -20% | -11.1% | 12% | 90% (active) | 88.7% (active) | -3% | 72% (active) | 55.5% |
| COc1cccc(C2c3cc4c(cc3OC(N3CCCC3)C2C)OCO4)c1 (stereo not given) | -16% | 74% (active) | 85.2% (active) | -34% | 82% (active) | 82% (active) | -27% | 54% | 77.8% (active) | -15% | 67% | 76.3% (active) | -30% | 88% (active) | 85% (active) | -32% | 72% (active) | 80.1% (active) |
| O=C1/C(=C/c2ccc([N+](=O)[O-])cc2)CNC/C1=C\c1ccc([N+](=O)[O-])cc1 | 74% (active) | 99% (active) | 77% (active) | 87% (active) | 99% (active) | 87.5% (active) | 93% (active) | 99% (active) | 85.5% (active) | 73% (active) | 97% (active) | 74% (active) | 90% (active) | 99% (active) | 83.8% (active) | 96% (active) | 99% (active) | 75.7% (active) |
| COc1ccc2c(c1)[n+]([O-])c(C(N)=O)c(N)[n+]2[O-] | 23% | 100% (active) | 99.4% (active) | 14% | 100% (active) | 99.5% (active) | 17% | 99% (active) | 99.3% (active) | 31% | 98% (active) | 99.1% (active) | 40% | 99% (active) | 98.4% (active) | 42% | 99% (active) | 99.2% (active) |
| COc1ccc(NCCN(C)C)c2c(=O)c3ccccc3sc12 | 13% | 53% | 90.4% (active) | 1% | 45% | 37.4% | -1% | 39% | 41.6% | -3% | 16% | -1.05% | -7% | 0% | 50.2% | -3% | 43% | 69.4% |
| Nc1nnc2nc(CC(=O)c3ccccc3)/c(=C/C(=O)c3ccccc3)n12 | -21% | -10% | -14.1% | -11% | -20% | 9.4% | -23% | -6% | 1.05% | -17% | -16% | 28.6% | 5% | -5% | -4.95% | -21% | -9% | -0.3% |
| CCCCCCCCCCCCCCC(=O)OCC[N+](C)(C)C | 33% | 98% (active) | 90.2% (active) | 24% | 98% (active) | 93% (active) | 45% | 99% (active) | 92.8% (active) | 33% | 98% (active) | 85.3% (active) | 44% | 99% (active) | 91.8% (active) | 27% | 97% (active) | 91.2% (active) |
| CC(C)C1=C(O)c2ccccc2C(=O)C1=O | -9% | 97% (active) | 86.8% (active) | 13% | 94% (active) | 78.7% (active) | 38% | 97% (active) | 90.5% (active) | -21% | 86% (active) | 62.6% | 11% | 97% (active) | 84.3% (active) | 18% | 98% (active) | 90.2% (active) |
| C=C(Br)CN(C)CC(=C)Br | 0% | 40% | 82% (active) | 7% | -19% | -17.1% | 4% | -10% | 22.2% | -15% | -50% | 0.15% | -2% | 5% | -15% | -6% | 25% | 62.5% |
| O=C(c1ccc(F)cc1)c1ccc(Cl)cc1Cl | 96% (active) | 98% (active) | 97% (active) | 100% (active) | 99% (active) | 98.7% (active) | 100% (active) | 99% (active) | 93.5% (active) | 99% (active) | 100% (active) | 98.2% (active) | 99% (active) | 100% (active) | 98.9% (active) | 99% (active) | 99% (active) | 99.2% (active) |
| CCN(CC)CC(O)CNc1ccc(NCC(O)CCl)c2c1C(=O)c1ccccc1C2=O (stereo not given) | 98% (active) | 98% (active) | 36% | 98% (active) | 98% (active) | -19.1% | 98% (active) | 98% (active) | 7.1% | 97% (active) | 97% (active) | 10.8% | 97% (active) | 97% (active) | 12.4% | 99% (active) | 99% (active) | 19.1% |
| Cc1cc2nc3ccc(N(C)C)cc3nc2cc1N | 42% | 94% (active) | 51.6% | 20% | 89% (active) | 93.8% (active) | 42% | 94% (active) | 45.9% | 29% | 80% (active) | 82.2% (active) | 19% | 90% (active) | 94.9% (active) | 42% | 92% (active) | 92% (active) |
| CN=C(N)NN=C(c1ccc(Cl)cc1)c1ccc(Cl)cc1 | 32% | 99% (active) | 87.8% (active) | 30% | 99% (active) | 91.2% (active) | 51% | 99% (active) | 87.5% (active) | 48% | 98% (active) | 85% (active) | 52% | 99% (active) | 83.2% (active) | 25% | 98% (active) | 92.4% (active) |
| O=[N+]([O-])c1ccc(/C(=C\c2ccccc2)Cn2ccnc2)cc1 | 88% (active) | 94% (active) | 71.5% (active) | 59% | 85% (active) | 77% (active) | 84% (active) | 92% (active) | 71.3% (active) | 89% (active) | 91% (active) | 64.8% | 78% (active) | 94% (active) | 81.8% (active) | 80% (active) | 92% (active) | 75.5% (active) |
| O=C1C(CCl)=CS(=O)(=O)c2ccccc21 | 10% | 99% (active) | 99.1% (active) | 17% | 99% (active) | 99.3% (active) | 16% | 99% (active) | 99.2% (active) | 5% | 99% (active) | 99.3% (active) | 4% | 99% (active) | 99.3% (active) | 36% | 99% (active) | 99.2% (active) |
